Prx2 Sm inh – Schistosoma Mansoni Peroxiredoxins (Prx2); Schistosoma mansoni peroxiredoxin 2 (Prx2); hit rate 0.07% among 65,000; Potency, µM; AID 448, 2006; S. mansoni Prx2 activity coupled to TGR/GSH (TGR is thioredoxin glutathione reductase), NADPH fluorescence loss, qHTS
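Enzyme mix: 100 uM NADPH, 25 nM TGR, 700 uM GSH, 50 nM Prx2 in 100 mM phosphate pH 7.4, 10 mM EDTA, 0.01% Tween-20. 15 min RT with compound; NADPH/GSH added, H2O2 starts reaction; NADPH fluorescence read 8 min.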
AmpC inh det – Promiscuous and Specific Inhibitors of AmpC Beta-Lactamase (assay with detergent); P00811; purified AmpC, nitrocefin hydrolysis with detergent; Potency, µM (series often up to 28.7 µM); hit rate 0.09% among 71,000; AID 584, 2007; active = well fitted curve in the direction sought with a large enough effect; inconclusive = small, poorly fitted or top-dose-only effect
Target sequence (P00811 whole entry, looked up): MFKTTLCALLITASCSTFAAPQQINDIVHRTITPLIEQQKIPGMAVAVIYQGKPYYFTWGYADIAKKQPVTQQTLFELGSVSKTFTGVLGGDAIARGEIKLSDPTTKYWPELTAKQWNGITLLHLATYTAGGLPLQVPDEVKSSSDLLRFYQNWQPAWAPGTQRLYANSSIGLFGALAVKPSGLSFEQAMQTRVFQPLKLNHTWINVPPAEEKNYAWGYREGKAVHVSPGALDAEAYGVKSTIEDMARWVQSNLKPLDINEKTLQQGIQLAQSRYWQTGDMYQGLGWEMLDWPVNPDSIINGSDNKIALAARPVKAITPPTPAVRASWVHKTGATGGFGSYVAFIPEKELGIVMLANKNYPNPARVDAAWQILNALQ
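E. coli AmpC (5.3 nM) in 20 mM phosphate pH 7.0 with 0.01% Triton X-100, preincubated 15 min RT with compound; nitrocefin (2 uL of 800 uM stock) hydrolysis followed by 480 nm absorbance every 20 s over 4 min.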
AmpC nodet inh – Promiscuous and Specific Inhibitors of AmpC Beta-Lactamase (assay without detergent); hit rate 1.8% among 71,000; Potency, µM (highest dose often 28.7 µM); AID 585, 2007; AmpC nitrocefin hydrolysis, absorbance 480 nm, no detergent
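AmpC in 20 mM phosphate buffer pH 7.0 was preincubated 15 min at room temperature with compounds. Nitrocefin (800 uM stock) was then added and hydrolysis followed at 480 nm every 20 s for 4 min.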
Anthrax LT inh – qHTS Assay for Anthrax Lethal Toxin Internalization; Cells, anthrax lethal toxin internalization, FRET ratio (460/530); Potency, µM (doses to about 40 µM), most hits filed as inhibitors; hit rate 0.67% among 70,000; AID 912, 2007; note: nearly all actives have a fitted effect of over 50% in size
Each line names hits and unclear results; the compound was inactive in the other large screens; ! = not active in a repeat; [ ] = remark or other dose. Rows were chosen to be rich in hits. Some 2.4% of all compounds tested hit in one or more screens of this group. Unless noted, calls come from the whole dose curve.

Cc1cc(C)n2nc(S(=O)(=O)NCCc3ccccc3)nc2n1	AmpC nodet inh 4µM[single pt active]
COc1ccccc1C(=O)Nc1ccc2c(c1)OCCO2	none
NC(N)=Nc1ccc2[nH]c3c(c2c1)C[C@]1(O)[C@@H]2Cc4ccc(O)c5c4[C@]1(CCN2CC1CC1)[C@H]3O5	none
CC(C)(C)c1cc(C#N)cc(Br)c1OP(=O)(Oc1c(Br)cc(C#N)cc1C(C)(C)C)c1ccccc1	none
O=C1OCCC1Sc1nnc(-c2ccco2)o1 (stereo not drawn)	Prx2 Sm inh 6.5
CC1=C/C(=N/O)C([C@H]2C=C(C)CC(C)(C)[C@@H]2O)C(C)(C)C1 (stereo partly drawn)	none
COc1cc2c(=O)n(Cc3ccco3)c(=O)n(CC(=O)c3ccc(Br)cc3)c2cc1OC	none
CC1(C(=O)NC2CCCCC2)CCC(=O)N1Cc1cccs1 (stereo not drawn)	AmpC nodet inh 4µM[single pt active]
COc1ccc2[nH]cc(CCNC(=O)C3CCCNC3=O)c2c1 (stereo not drawn)	AmpC nodet inh 2.5µM[single pt active]
C/C(=C\[C@@H](NP(=O)(c1ccccc1)c1ccccc1)c1ccccc1)CO[Si](c1ccccc1)(c1ccccc1)C(C)(C)C	none (no result: Prx2 Sm inh)
Cc1nnc2ccc(N3CCN(c4ccccn4)CC3)nn12	AmpC nodet inh 4µM[single pt active]
ClC1=C(Cl)C2(Cl)C3C(Cl)C=CC3C1(Cl)C2(Cl)Cl (stereo not drawn)	Anthrax LT inh 16µM (no result: Prx2 Sm inh)
O=C(Cn1ncc2c(=O)oc3ccccc3c21)NCCCN1CCCC1=O	AmpC nodet inh 4µM[single pt active]
CCCCCCCCCCCCC/C=C\[C@@H](O)[C@H](CO)NC(C)=O	Anthrax LT inh 16µM
CCSC1(SCC)N=C(N)C2(C#N)C(c3ccccc3)NC3=C(CCC3)C12C#N (stereo not drawn)	Anthrax LT inh inconclusive
Nc1nc2ccc(Oc3ccccc3)cc2s1	none
Nc1c2c(nc3ccccc13)CCCC2	Anthrax LT inh 32µM!
COc1cc2c(=O)n(Cc3ccco3)c(=O)n(CC(=O)c3cccc(Br)c3)c2cc1OC	AmpC inh det inconclusive, AmpC nodet inh 6.31µM
Cc1ccn2cc(C(=O)Nc3ccc4c(c3)OCCO4)nc2c1	Anthrax LT inh 7.9µM
Cn1c(=O)oc2cc(S(=O)(=O)NC(Cc3ccccc3)C(=O)N3CCCCC3)ccc21 (stereo not drawn)	AmpC nodet inh 4µM[single pt active]
CC(C)CNCCc1ccccn1	Anthrax LT inh inconclusive
CCOC(=O)C1Cn2c(nc3c(c2=O)C2(CCCC2)Cc2ccccc2-3)S1 (stereo not drawn)	Anthrax LT inh inconclusive (no result: Prx2 Sm inh)
COc1cc(NC(=O)C2COc3ccccc3O2)c(OC)cc1Cl (stereo not drawn)	Anthrax LT inh 13µM
CS(=O)(=O)c1nc(-c2ccco2)cc(C(F)(F)F)n1	Anthrax LT inh 10µM
CN(C)S(=O)(=O)c1nc(Cl)c2[nH]cnc2n1	none
CCCSc1nnc(Cn2c(=O)sc3ccccc32)n1C	AmpC nodet inh 4µM[single pt active]
CC1(C)Cc2c(sc3nc(SCC(=O)N4CCOCC4)nc(N)c23)CO1	Anthrax LT inh 7.9µM
C(=NC1CCCCC1)=NC1CCCCC1	Anthrax LT inh 4µM (no result: Prx2 Sm inh)
CSc1nnc(Cn2c(=O)sc3ccccc32)n1C	AmpC nodet inh 4µM[single pt active]
COC(=O)c1ccccc1NC(=O)N1c2ccccc2CC1C (stereo not drawn)	Anthrax LT inh 16µM
O=C(CCCCn1c(=O)[nH]c2ccccc2c1=O)NC1CCN(Cc2ccccc2)CC1	AmpC nodet inh 3.2µM[single pt active]
C[C@@H]1CN(CCCn2c3ccccc3c3ccccc32)C[C@H](C)N1	Anthrax LT inh 32µM
O=C(CCN1C(=O)C2C3C=CC(C3)C2C1=O)Nc1nccs1 (stereo not drawn)	none
COc1cc(-c2nc(-c3ccc(Br)o3)no2)cc(OC)c1OC	AmpC nodet inh 4µM[single pt active]
Cc1cnc(NC(=O)CCCSc2nc3ccccc3s2)s1	AmpC nodet inh 13µM
COc1cccc(NS(=O)(=O)c2nc3nc(C)cc(C)n3n2)c1	AmpC nodet inh 4µM[single pt active]
Cn1cccc1Cc1nnc(SCC(=O)N2CCOCC2)n1-c1ccc(F)cc1	AmpC nodet inh 4µM[single pt active]
O=[N+]([O-])c1cc(C(F)(F)F)cc([N+](=O)[O-])c1Cl	none (no result: Prx2 Sm inh)
O=C(CC1(O)C(=O)Nc2cc(Cl)cc(Cl)c21)c1ccccc1O (stereo not drawn)	AmpC inh det 10µM, AmpC nodet inh 13µM
